Reference: PubChem BioAssay (NCI)
The panel holds about 83,000 compounds, 20% with a hit somewhere; the sample as a whole holds those more often.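 How to read the values: 0–100, growth inhibition (40 = 60% inhibited); 0, no net growth; -100 to 0, cell death (-40 = 40% of starting cells died; -100 = all dead).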 Active and inactive are the calls of the source. How the source made its calls: active means growth percent below 10; inactive means the rest.

The compounds below were run on MDA-MB-468 breast (assay: NCI-60 one-dose screen, 48 h (100 = growth as untreated, 0 = no growth, -100 = all killed)). Settings: 10 µM unless noted.
With `O=C(O)[C@@H](Cc1ccc2ccccc2c1)NC(=O)n1c2ccccc2c2ccccc21` the growth was 11.9% (inactive). For `CN1CCN(Cc2ccc(NC(=O)c3cncc(C#Cc4cnc5ccc(OCC6COC6)nn45)c3)cc2C(F)(F)F)CC1`, the growth was -60.7% (active). For `Nc1nc(SCc2cccnc2)c2ncn(C3OC(CO)C(O)C3O)c2n1` (stereo not given), the growth was 97.4% (inactive). With `CCCSC1=NC2C(N(CC)C(=O)N2CC)N1/N=C/C=C/c1ccccc1[N+](=O)[O-]` (stereo not given) the growth was 29.9% (inactive). For `COc1ccc(/C=C2/C(=O)NC(SCC(=O)N3CCN(c4cc5c(cc4F)c(=O)c(C(=O)O)cn5C4CC4)CC3)=NC2N)cc1OC` (stereo not given), the growth was 102% (inactive). For `Clc1cc(Cl)cc(Nc2ccc3c(OCCCN4CCOCC4)cccc3n2)c1`, the growth was 20.6% (inactive). For `O=C(C[C@]1(O)C(=O)Nc2ccccc21)c1cccc(C(F)(F)F)c1`, the growth was 83.9% (inactive). With `CCN(C(=O)CN1CCN(c2cc3c(cc2F)c(=O)c(C(=O)O)cn3CC)CC1)c1nc(-c2ccccc2)cs1` the growth was -7.7% (active). With `C#CC#CC#CC#CC#CC#CC#CC#CCC1OC[C@H](COC(=O)O[C@@H](C(=O)O[C@H]2C[C@@]3(O)[C@@H](OC(=O)c4ccccc4)[C@@H]4[C@]5(OC(C)=O)CO[C@@H]5C[C@H](O)[C@@]4(C)C(=O)[C@H](OC(C)=O)C(=C2C)C3(C)C)[C@@H](NC(=O)c2ccccc2)c2ccccc2)O1` (stereo not given in full) the growth was 8.69% (active). For `CCCCn1sc(=O)n(Cc2ccc(CNC(=O)OCc3ccc4c(Br)cc(Br)c(O)c4n3)cc2)c1=O`, the growth was 27.3% (inactive). `C#Cc1cccc(NC(=O)c2ccc(NC(=O)C=C)cc2)c1` was tested, and the growth was 14.6% [8.25 µM] (inactive). For `O=CNc1ccc2c(c1)Cc1cccc(NC=O)c1-2`, the growth was 14.5% (inactive). With `COc1cc2ncnc(Nc3ccc(S(=O)(=O)Nc4nccs4)cc3)c2cc1OCCCN1CCCC1` the growth was 99.2% (inactive). With `BrC1=C(Br)C(Br)(Br)C(Br)=C1Br` the growth was 97.7% (inactive). For `C[C@@H](Oc1cc(C(=O)Nc2ccc(C(=O)N3CCN(C)CC3)cc2)nnc1N)c1c(Cl)ccc(F)c1Cl`, the growth was 62.3% (inactive). For `Cc1ccc(S(=O)(=O)c2ccccc2)cc1`, the growth was -10.8% (active). With `Cn1ncc2ccc(-c3nc(-c4ccccc4)[nH]c3-c3n[nH]c(=O)n3C3CC3)cc21` the growth was 104% (inactive). In the case of `C[C@H](Nc1ncnc2ccc(-c3cnc(Cl)c(NS(C)(=O)=O)c3)cc12)c1ccccc1`, the growth is reported as -62.4% (active). In the case of `CCN(CC)c1ccc(/C=C/C2=[N+](C)c3ccccc3C2(C)C)cc1`, the growth is reported as 20.4% (inactive). `Oc1ccccc1/C=N/Nc1nc2ccccc2s1` was tested, and the growth was 21.5% (inactive). In the case of `CCOC(=O)Cn1nnc(-c2ccc(OCc3ccccc3F)cc2)n1`, the growth is reported as 90.4% (inactive). For `Cc1nn(-c2nc3ccccc3[nH]2)c2c1C(c1ccc3c(c1)OCO3)CC(=O)N2` (stereo not given), the growth was 47.7% (inactive). With `COc1cc2nc(C(=O)N3CCCCC3)cc(Nc3ccccc3)c2cc1OC` the growth was 131% (inactive). In the case of `COc1ccc(Nc2[nH]n3c(=O)cc(-c4ccccc4)nc3c2C(=O)Nc2ccc(C)cc2)c(OC)c1`, the growth is reported as 58.6% (inactive). With `COc1cc(/C=N/OC(=O)Nc2ccccc2)cc(OC)c1OC` the growth was 105% (inactive). `COc1ccc(-c2ccc(-c3ccc(C(=N)N)o3)o2)cc1` was tested, and the growth was 15.3% (inactive). For `CC1OC(C(=O)N2CCN(CCO)CC2)CC1COC1CCCCC1` (stereo not given), the growth was 94.6% [50 µM] (inactive). In the case of `CCOC(=O)N1CCN(CCCCOc2ccc(C(C)(C)CC)cc2)CC1`, the growth is reported as 92.9% (inactive). In the case of `C#CCOc1ccc2ncnc(N3CCN(C(=O)CCl)CC3)c2c1`, the growth is reported as -9.23% [8.25 µM] (active). For `CCNc1nc(-c2ccc(Cl)c(OC)c2)c(-c2ccnc(NCCNS(=O)(=O)c3ccc(Cl)cc3)n2)s1`, the growth was -8.24% (active). With `O=C1c2ccccc2C(=O)c2c1ccc1[nH]c(-c3cccs3)nc21` the growth was 99.6% (inactive). For `COc1ccc(Nc2nnc(SCc3ccccc3F)s2)cc1`, the growth was 55.9% (inactive). With `O=[N+]([O-])c1ccc(OCCO)cc1` the growth was 120% (inactive). For `O=C(N=Nc1c(O)[nH]c2ccccc12)c1oc2ccccc2c1CN1CCN(c2ccccc2)CC1`, the growth was -46% (active). In the case of `Cc1ccccc1-c1cc(Cc2ccccc2O)c(=O)[nH]n1`, the growth is reported as 170% (inactive). `Fc1cc(-c2cnc3nonc3n2)c(Cl)cc1Cl` was tested, and the growth was 61.8% (inactive). In the case of `COc1cc(Nc2nc(N[C@H]3CCCC[C@@H]3N)nc3cc[nH]c(=O)c23)cc(OC)c1`, the growth is reported as -24.5% (active). In the case of `CCC1=CC2CN(C1)Cc1c([nH]c3ccccc13)[C@@](C(=O)OC)(c1cc3c(cc1OC)N(C)[C@H]1[C@@](O)(C(=O)OC)[C@H](OC(C)=O)[C@]4(CC)C=CCN5CC[C@]31[C@@H]54)C2` (stereo not given in full), the growth is reported as 44.4% (inactive). For `Cc1cc(O)c(C2=NN(c3ccc(S(N)(=O)=O)cc3)C(/C=C/c3ccccc3)C2)cc1Cl` (stereo not given), the growth was 43.3% (inactive). For `BrCc1cccc(C[P+](c2ccccc2)(c2ccccc2)c2ccccc2)c1`, the growth was -12.4% (active).
